Consider 15 sequences from paper PMC3218832.

Among the targets are RELARELA (p65 homodimer) (Homo sapiens, UniProt Q04206 1-307); p50p50 homodimer (Homo sapiens, UniProt P19838 7-356); RELB subunit;p50 subunit (Homo sapiens;Homo sapiens, UniProt Q01201;P19838 120-401;7-356).
What all share (test): protein binding microarray; high values mean tight binding
What all share (conditions): dsDNA, one strand shown

For a further test, the target named is T1, p52p52 homodimer (Homo sapiens, UniProt Q00653 4-332).
T1 sequence: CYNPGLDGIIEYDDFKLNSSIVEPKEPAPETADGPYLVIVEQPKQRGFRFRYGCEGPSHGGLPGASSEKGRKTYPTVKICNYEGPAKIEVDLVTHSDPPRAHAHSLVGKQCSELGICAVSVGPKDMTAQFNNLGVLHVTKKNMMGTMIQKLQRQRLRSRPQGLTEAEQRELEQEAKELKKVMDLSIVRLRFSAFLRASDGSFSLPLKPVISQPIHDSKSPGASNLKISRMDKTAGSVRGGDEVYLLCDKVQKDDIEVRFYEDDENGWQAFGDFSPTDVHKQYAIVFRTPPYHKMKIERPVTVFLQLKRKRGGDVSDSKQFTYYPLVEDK

Test [1] deals with RELA (p65) subunit of heterodimer;p50 subunit (Homo sapiens;Homo sapiens, UniProt Q04206;P19838 1-307;7-356).
RELA (p65) subunit of heterodimer;p50 subunit, sequence (Q04206 1-307, chain 1 of 2): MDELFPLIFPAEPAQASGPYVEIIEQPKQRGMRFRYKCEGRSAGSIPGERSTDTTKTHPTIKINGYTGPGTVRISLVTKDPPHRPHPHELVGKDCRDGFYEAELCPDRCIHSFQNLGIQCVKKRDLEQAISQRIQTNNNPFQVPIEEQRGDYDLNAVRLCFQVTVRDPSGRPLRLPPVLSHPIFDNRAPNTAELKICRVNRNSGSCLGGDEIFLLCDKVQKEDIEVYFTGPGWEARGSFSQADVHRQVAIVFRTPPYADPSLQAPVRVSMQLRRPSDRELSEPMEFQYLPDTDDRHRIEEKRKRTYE
RELA (p65) subunit of heterodimer;p50 subunit, sequence (P19838 7-356, chain 2 of 2): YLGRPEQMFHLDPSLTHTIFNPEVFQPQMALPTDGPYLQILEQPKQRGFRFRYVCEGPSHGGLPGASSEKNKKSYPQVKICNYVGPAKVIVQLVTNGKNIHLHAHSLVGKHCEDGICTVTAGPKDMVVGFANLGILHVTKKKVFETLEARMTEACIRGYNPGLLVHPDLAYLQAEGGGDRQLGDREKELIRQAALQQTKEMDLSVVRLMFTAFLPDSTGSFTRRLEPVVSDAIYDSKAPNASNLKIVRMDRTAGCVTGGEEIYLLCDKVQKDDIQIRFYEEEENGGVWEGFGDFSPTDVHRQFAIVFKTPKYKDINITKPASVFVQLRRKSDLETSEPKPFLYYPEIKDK
The target in test [2] is RELA (p65) subunit of heterodimer;p52 subunit (Homo sapiens;Homo sapiens, UniProt Q04206;Q00653 1-307;4-332).
A further test deals with T2, RELB subunit;p52 subunit (Homo sapiens;Homo sapiens, UniProt Q01201;Q00653 120-401;4-332).
T2 sequence 1: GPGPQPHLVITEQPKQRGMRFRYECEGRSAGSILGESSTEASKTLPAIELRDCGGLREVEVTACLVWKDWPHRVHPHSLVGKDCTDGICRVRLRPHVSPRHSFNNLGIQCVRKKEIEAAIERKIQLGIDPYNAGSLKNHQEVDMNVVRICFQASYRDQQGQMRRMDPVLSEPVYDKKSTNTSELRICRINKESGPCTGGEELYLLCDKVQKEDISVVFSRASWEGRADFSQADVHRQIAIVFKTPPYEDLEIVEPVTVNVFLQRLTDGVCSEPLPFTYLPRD
T2 sequence 2: T1 sequence

The target of test [3] is C-Rel subunit;p50 subunit (Homo sapiens;Homo sapiens, UniProt Q04864;P19838 1-285;7-356).
Test [4] concerns the target T3, C-Rel subunit;p52 subunit (Homo sapiens;Homo sapiens, UniProt Q04864;Q00653 1-285;4-332).
T3 sequence 1: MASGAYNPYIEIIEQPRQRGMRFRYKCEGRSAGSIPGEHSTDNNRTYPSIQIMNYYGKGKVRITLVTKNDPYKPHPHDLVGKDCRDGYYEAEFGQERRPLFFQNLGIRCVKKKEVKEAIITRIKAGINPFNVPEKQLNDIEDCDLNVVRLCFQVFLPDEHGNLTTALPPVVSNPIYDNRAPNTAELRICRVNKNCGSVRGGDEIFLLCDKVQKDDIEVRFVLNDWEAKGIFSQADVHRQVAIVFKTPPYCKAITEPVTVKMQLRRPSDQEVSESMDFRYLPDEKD
T3 sequence 2: T1 sequence

p50p50 homodimer, sequence (P19838 7-356): as the sequence (P19838 7-356, chain 2 of 2) above
RELARELA (p65 homodimer), sequence (Q04206 1-307): as the sequence (Q04206 1-307, chain 1 of 2) above

As for CAGGGATCCCC, the binding signal with RELARELA (p65 homodimer) is 0.967 z-score; in the test with p50p50 homodimer, 0.94 z-score; in the test with p52p52 homodimer, 0.898 z-score; in [1], 1.56 z-score; in [2], 1.23 z-score; with RELB subunit;p50 subunit it was 1.11 z-score. Also, the binding signal with RELB subunit;p52 subunit was found to be 1.1 z-score; in [3], 1.1 z-score; in [4], 1.31 z-score.

For the sequence CAGGTTTCCCT, the binding signal came to 0.821 z-score with RELARELA (p65 homodimer); 1.16 z-score with p50p50 homodimer; 1.21 z-score with p52p52 homodimer; 1.39 z-score in [1]; 1.33 z-score in [2]; 1.28 z-score with RELB subunit;p50 subunit. In addition, the binding signal with RELB subunit;p52 subunit is 1.76 z-score; in test [3], 1.26 z-score; in [4], 0.893 z-score.

With CAAATTTTCCC, the binding signal with RELARELA (p65 homodimer) stood at 2.86 z-score; in the test with p50p50 homodimer it was 1.18 z-score; in the test with p52p52 homodimer it was 1.47 z-score; in test [1], 1.48 z-score; in [2] it was 1.47 z-score; with RELB subunit;p50 subunit it was 1.08 z-score. In addition, the binding signal turned out to be 1.27 z-score with RELB subunit;p52 subunit, 1.5 z-score in test [3] and 1.39 z-score in test [4].

As for CAAAGTTTCCT, the binding signal was 0.729 z-score with RELARELA (p65 homodimer); -0.548 z-score with p50p50 homodimer; -0.572 z-score in the test with p52p52 homodimer; -0.313 z-score in test [1]; -0.494 z-score in test [2]; -0.737 z-score with RELB subunit;p50 subunit. The results for the binding signal (with RELB subunit;p52 subunit; in test [3]; in [4]) were -0.489 z-score, -0.0288 z-score and -0.21 z-score, respectively.

Consider AAGATAATCCT, for which the binding signal is -0.605 z-score with RELARELA (p65 homodimer); -1.55 z-score in the test with p50p50 homodimer; -0.666 z-score in the test with p52p52 homodimer; -1.04 z-score in [1]; -0.884 z-score in test [2]; -1.14 z-score in the test with RELB subunit;p50 subunit. For the same sequence, the binding signal is -0.91 z-score with RELB subunit;p52 subunit, -1.26 z-score in test [3] and -0.848 z-score in [4].

In the case of CAAAAACCCCT, the binding signal with RELARELA (p65 homodimer) is 1.05 z-score; with p50p50 homodimer it was 1.47 z-score; with p52p52 homodimer it was 2.66 z-score; in test [1], 1.84 z-score; in test [2], 2.09 z-score; with RELB subunit;p50 subunit, 2.09 z-score. Further, the values for the binding signal (in the test with RELB subunit;p52 subunit; in [3]; in [4]) were 2.18 z-score, 1.37 z-score and 2.28 z-score, respectively.

In the case of AAAGTGGTCCC, the binding signal was -0.237 z-score in the test with RELARELA (p65 homodimer); 0.456 z-score with p50p50 homodimer; 0.16 z-score in the test with p52p52 homodimer; -0.319 z-score in test [1]; -0.267 z-score in test [2]; 0.24 z-score in the test with RELB subunit;p50 subunit. In addition, the binding signal was -0.0596 z-score in the test with RELB subunit;p52 subunit, -0.25 z-score in [3] and -0.422 z-score in [4].

Take CAATTATCCCC: the binding signal in the test with RELARELA (p65 homodimer) amounted to 0.4 z-score; with p50p50 homodimer, 1.12 z-score; in the test with p52p52 homodimer, 1.04 z-score; in test [1], 1.31 z-score; in test [2], 1.12 z-score; in the test with RELB subunit;p50 subunit it was 1.3 z-score. The binding signal turned out to be 1.33 z-score with RELB subunit;p52 subunit, 1.2 z-score in [3] and 0.884 z-score in test [4].

GGATGATTCCT: the binding signal with RELARELA (p65 homodimer) is 0.0919 z-score; with p50p50 homodimer, -1.32 z-score; in the test with p52p52 homodimer it was -0.648 z-score; in test [1], -0.708 z-score; in [2], -0.749 z-score; with RELB subunit;p50 subunit, -0.941 z-score. The binding signal in the test with RELB subunit;p52 subunit was -0.913 z-score; in test [3], -0.706 z-score; in test [4], -0.54 z-score.

As for AAGTGCTCCCT, the binding signal in the test with RELARELA (p65 homodimer) is -0.204 z-score; with p50p50 homodimer it was -0.136 z-score; in the test with p52p52 homodimer it was -0.291 z-score; in [1], -0.382 z-score; in test [2], -0.51 z-score; with RELB subunit;p50 subunit, -0.322 z-score. For the same sequence, the binding signal with RELB subunit;p52 subunit is -0.434 z-score; in [3], -0.836 z-score; in test [4], -0.646 z-score.

In the case of CGAGGGTTCCC, the binding signal was -0.124 z-score with RELARELA (p65 homodimer); -0.573 z-score with p50p50 homodimer; -0.304 z-score with p52p52 homodimer; -0.206 z-score in test [1]; -0.377 z-score in [2]; -0.397 z-score with RELB subunit;p50 subunit. In addition, the binding signal with RELB subunit;p52 subunit is -0.335 z-score; in [3], -0.0483 z-score; in [4], -0.0728 z-score.

Turning to CAGGGCCTCCC, the binding signal is -0.644 z-score with RELARELA (p65 homodimer); -0.933 z-score in the test with p50p50 homodimer; -0.467 z-score with p52p52 homodimer; -0.699 z-score in test [1]; -0.636 z-score in test [2]; -0.64 z-score with RELB subunit;p50 subunit. Besides, the binding signal is -0.746 z-score in the test with RELB subunit;p52 subunit, -0.529 z-score in test [3] and -0.502 z-score in [4].

In the case of AGATGGTCCCC, the binding signal with RELARELA (p65 homodimer) was -0.243 z-score; with p50p50 homodimer it was 0.441 z-score; with p52p52 homodimer, 0.342 z-score; in test [1] it was 0.0737 z-score; in test [2], 0.172 z-score; with RELB subunit;p50 subunit it was 0.435 z-score. In addition, the binding signal was found to be 0.355 z-score in the test with RELB subunit;p52 subunit, 0.292 z-score in test [3] and 0.217 z-score in test [4].

Take GAGATGATCCT: the binding signal with RELARELA (p65 homodimer) is -0.876 z-score; in the test with p50p50 homodimer, -1.5 z-score; with p52p52 homodimer, -0.697 z-score; in test [1], -0.978 z-score; in [2], -1.06 z-score; with RELB subunit;p50 subunit, -1.27 z-score. The results for the binding signal (in the test with RELB subunit;p52 subunit; in test [3]; in [4]) were -1.16 z-score, -1.84 z-score and -1.11 z-score, respectively.

For the sequence GAATTGTTCCT, the binding signal with RELARELA (p65 homodimer) is 0.0616 z-score; with p50p50 homodimer, -1.38 z-score; with p52p52 homodimer, -0.497 z-score; in test [1], -0.672 z-score; in test [2] it was -0.721 z-score; in the test with RELB subunit;p50 subunit it was -1.09 z-score. The binding signal with RELB subunit;p52 subunit is -0.587 z-score; in [3] it was -0.937 z-score; in test [4] it was -0.574 z-score.
